The results in this text go back to PubChem BioAssay.

Experiment [1] is described as follows: antimalarial activity against Dd2 strain (AID 2302;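 active means growth inhibition above 50% at the single 2 µM test dose, taken to imply half-maximal potency below 2 µM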;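 further: 0% = DMSO untreated growth and 100% = chloroquine plus artemisinin killed control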). The following applies: P. falciparum Dd2 in RBCs, LDH growth readout, 72 h; at 2 µM; hits give high values.
Experiment [2] can be described thus: HepG2 cytotoxicity, primary screen, cytotoxicity control for P. falciparum antimalarial project, cell-based, ATP luminescence (AID 2303;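 active means inhibition above 50%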;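 further: 0% = DMSO wells and 100% = digitonin-killed cells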). To be noted: HepG2 viability, 24-48 h, at 10 µM, hits give high values.
In experiment [3] the target is L-lactate dehydrogenase (Plasmodium falciparum (isolate CDC / Honduras)) (UniProt Q27743). Briefly: PfLDH activity inhibition – cell lysate, 3D7 strain, counter-screen for P. falciparum growth inhibition project (AID 2304).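 Further: 0% = vehicle and 100% = reference inhibitor.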 The following applies: P. falciparum 3D7 crude extract, LDH APAD/NBT absorbance; at 2 µM; hits give high values. (In general: A counterscreen serves to expose hits that act by an unwanted route or on another target.)

Experiment [4] can be described thus: inhibition of 3D7 malaria parasite growth – strain 3D7 (AID 2306).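 Further: 0% = DMSO wells and 100% = chloroquine plus artemisinin control wells.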 To be noted: P. falciparum 3D7 erythrocytic growth, LDH absorbance, 72 h; at 2 µM; hits give high values.
For experiment [5], the target named is Calcium-dependent protein kinase 1 (Plasmodium falciparum (isolate 3D7)) (UniProt P62344). Briefly: PfCDPK1 kinase inhibitors, biochemical, TCAMS library (AID 1159585; cut-off not given, nearly all actives have IC50 up to about 0.98 µM;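 further: inhibitors leave more ATP so luminescence rises with inhibition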). To be noted: recombinant PfCDPK1, Kinase-Glo ATP depletion luminescence. In general terms: Kinase-Glo reads ATP consumption through a luciferase reaction.
For experiment [6], the target named is Plasmodium falciparum protein kinase 6 (PK6, PF3D7_1337100) (UniProt Q8IDW1). Briefly: PfPK6 kinase inhibitors, biochemical, TCAMS library (AID 1159586). To be noted: recombinant PfPK6, Kinase-Glo ATP depletion luminescence.
The target in experiment [7] is Protein kinase 7 (PK7), Plasmodium falciparum 3D7 (PF3D7_0213400) (UniProt Q7YTF7). Briefly: inhibition of Plasmodium PK7 catalytic activity – biochemical, TCAMS antimalarial set, Kinase-Glo luminescence (AID 1159587). The following applies: recombinant PfPK7, Kinase-Glo ATP depletion luminescence.
Experiment [8] deals with Calcium-dependent protein kinase 4 (Plasmodium falciparum (isolate 3D7)) (UniProt Q8IBS5). Briefly: PfCDPK4 kinase inhibitors, biochemical, TCAMS library (AID 1159588; cut-off not given, nearly all actives have IC50 up to about 0.91 µM). The following applies: recombinant PfCDPK4, Kinase-Glo ATP depletion luminescence.

Values without a mark were called inactive. For some of these results: Results with a measured potency or affinity are listed apart. Active and inactive are the calls of the source. Unless noted, how the calls were made is not given here.

L-lactate dehydrogenase (Plasmodium falciparum (isolate CDC / Honduras)), sequence (Q27743 whole entry, looked up): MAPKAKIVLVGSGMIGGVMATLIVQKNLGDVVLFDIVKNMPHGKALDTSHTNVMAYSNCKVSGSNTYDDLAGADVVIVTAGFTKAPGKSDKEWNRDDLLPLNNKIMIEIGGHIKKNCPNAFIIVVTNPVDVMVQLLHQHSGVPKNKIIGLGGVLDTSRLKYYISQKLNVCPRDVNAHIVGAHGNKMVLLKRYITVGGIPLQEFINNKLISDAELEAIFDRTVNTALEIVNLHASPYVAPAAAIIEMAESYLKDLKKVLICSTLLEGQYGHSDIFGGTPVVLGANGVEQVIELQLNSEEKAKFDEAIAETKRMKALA
Calcium-dependent protein kinase 1 (Plasmodium falciparum (isolate 3D7)), sequence (P62344 whole entry, looked up): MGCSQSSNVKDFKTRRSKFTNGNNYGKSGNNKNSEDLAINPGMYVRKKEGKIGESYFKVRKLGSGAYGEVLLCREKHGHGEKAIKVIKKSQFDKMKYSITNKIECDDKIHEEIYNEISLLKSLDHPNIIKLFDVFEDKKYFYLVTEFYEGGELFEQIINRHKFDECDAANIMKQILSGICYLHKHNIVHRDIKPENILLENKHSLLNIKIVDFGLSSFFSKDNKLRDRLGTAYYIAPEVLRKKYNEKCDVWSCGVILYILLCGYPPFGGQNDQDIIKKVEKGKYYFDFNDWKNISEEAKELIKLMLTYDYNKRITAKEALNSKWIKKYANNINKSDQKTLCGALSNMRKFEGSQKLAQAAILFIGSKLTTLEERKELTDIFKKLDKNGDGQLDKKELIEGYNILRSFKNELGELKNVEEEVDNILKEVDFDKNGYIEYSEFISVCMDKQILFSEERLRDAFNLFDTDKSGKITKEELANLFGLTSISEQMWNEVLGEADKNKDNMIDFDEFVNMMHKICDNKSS
Plasmodium falciparum protein kinase 6 (PK6, PF3D7_1337100), sequence (Q8IDW1 1-305): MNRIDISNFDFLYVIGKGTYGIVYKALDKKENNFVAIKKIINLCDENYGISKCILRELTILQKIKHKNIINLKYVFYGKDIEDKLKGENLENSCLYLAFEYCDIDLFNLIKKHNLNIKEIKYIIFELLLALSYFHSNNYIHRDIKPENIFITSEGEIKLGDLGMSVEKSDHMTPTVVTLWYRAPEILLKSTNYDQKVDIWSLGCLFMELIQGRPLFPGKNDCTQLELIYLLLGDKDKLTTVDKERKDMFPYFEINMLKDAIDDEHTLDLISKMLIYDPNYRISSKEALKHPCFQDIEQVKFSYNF
Calcium-dependent protein kinase 4 (Plasmodium falciparum (isolate 3D7)), sequence (Q8IBS5 whole entry, looked up): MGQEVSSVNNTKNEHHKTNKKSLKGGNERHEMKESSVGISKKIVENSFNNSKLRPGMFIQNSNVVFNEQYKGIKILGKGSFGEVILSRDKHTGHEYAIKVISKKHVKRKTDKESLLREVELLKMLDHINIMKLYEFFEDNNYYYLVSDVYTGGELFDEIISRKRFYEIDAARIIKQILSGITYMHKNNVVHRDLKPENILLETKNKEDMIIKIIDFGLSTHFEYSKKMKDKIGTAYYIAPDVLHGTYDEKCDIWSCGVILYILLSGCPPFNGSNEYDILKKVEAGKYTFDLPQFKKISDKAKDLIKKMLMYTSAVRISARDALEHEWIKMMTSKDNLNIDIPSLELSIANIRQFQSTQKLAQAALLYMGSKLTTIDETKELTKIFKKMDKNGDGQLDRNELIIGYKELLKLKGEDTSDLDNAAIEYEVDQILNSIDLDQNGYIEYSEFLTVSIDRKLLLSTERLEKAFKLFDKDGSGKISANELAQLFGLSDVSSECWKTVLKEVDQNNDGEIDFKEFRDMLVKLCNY
Protein kinase 7 (PK7), Plasmodium falciparum 3D7 (PF3D7_0213400), sequence (Q7YTF7 1-343): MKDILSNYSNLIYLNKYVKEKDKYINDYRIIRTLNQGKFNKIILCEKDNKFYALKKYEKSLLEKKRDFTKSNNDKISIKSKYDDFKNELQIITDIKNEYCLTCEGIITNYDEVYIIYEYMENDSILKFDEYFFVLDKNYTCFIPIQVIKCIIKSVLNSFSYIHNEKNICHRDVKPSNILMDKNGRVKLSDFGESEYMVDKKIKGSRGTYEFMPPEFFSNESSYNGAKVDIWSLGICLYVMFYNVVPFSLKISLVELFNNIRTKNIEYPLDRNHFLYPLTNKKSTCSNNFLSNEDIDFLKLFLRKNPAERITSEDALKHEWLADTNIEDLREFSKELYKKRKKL

For the compound `CN1CCN(C(C(=O)NCc2cc(Cl)cc(Cl)c2)c2ccc(Nc3cccc(C(F)(F)F)c3)cc2)CC1` (stereo not given), the results for the growth inhibition in experiment [1] and in experiment [4] were 98% (active) and 85% (active), respectively. The inhibition (commonly the change of the read-out against control, counted positive when it falls) is 49% in experiment [2] and 5% in experiment [3]. Also, the result in experiment [5], in experiment [6], in experiment [7] and in experiment [8] was inactive.

Take `O=C(Nc1ccc2c(c1)CCC2)c1ccc(N2CCN(c3ccncc3)CC2)cc1`: the results for the growth inhibition in experiment [1] and in experiment [4] were 75% (active) and 101% (active), respectively. In addition, the inhibition in experiment [2] is 72% (active); in experiment [3], 4%. Also, the outcome in experiment [5], in experiment [6], in experiment [7] and in experiment [8] was inactive.

For `O=C(Nc1cccc(CN2CCCN(Cc3cccnc3)CC2)c1)c1ccc(Cl)c(Cl)c1`, the growth inhibition is 19% in experiment [1] and 84% (active) in experiment [4]. Besides, the results for the inhibition in experiment [2] and in experiment [3] were 16% and -2%, respectively. Moreover, the outcome in experiment [5], in experiment [6], in experiment [7] and in experiment [8] was inactive.

With `Cc1ccc(C(=O)Nc2ccc(Cl)c(N3CCN(CCc4ccccc4)CC3)c2)cc1`, the growth inhibition in experiment [1] is 14%; in experiment [4] it was 90% (active). In addition, the inhibition in experiment [2] is 17%; in experiment [3], -7%. Further, the result in experiment [5], in experiment [6], in experiment [7] and in experiment [8] was inactive.

Consider `Nc1ncc(-c2ccc3[nH]ccc3c2)c2ccc(-c3ccncc3)cc12`, for which the growth inhibition in experiment [1] and in experiment [4] was 100% (active) each time. Moreover, the inhibition was 42% in experiment [2] and -6% in experiment [3]. Moreover, the result in experiment [5], in experiment [6], in experiment [7] and in experiment [8] was inactive.

For `COc1cccc(C2CCN(CCN3CCC(NC(=O)c4ccc(-c5ccc(C(F)(F)F)cc5)cc4)CC3)CC2)c1`, the growth inhibition in experiment [1] and in experiment [4] was 99% (active) in each case. In addition, the inhibition in experiment [2] is 46%; in experiment [3] it was -7%. The outcome in experiment [5], in experiment [6], in experiment [7] and in experiment [8] was inactive.

With `CCCCCC(C)c1cc(O)c2c(c1)OC(C)(C)C=C2C1=CCN(Cc2ccccc2)CC1` (stereo not given), the growth inhibition in experiment [1] and in experiment [4] was 96% (active) each time. For the same compound, the inhibition is 13% in experiment [2] and -5% in experiment [3]. Further, the result in experiment [5], in experiment [6], in experiment [7] and in experiment [8] was inactive.

As for `CC(C)(C)c1ccc(OCC(=O)NC2CCN(c3ccnc4cc(Cl)ccc34)C2)cc1` (stereo not given), the values for the growth inhibition in experiment [1] and in experiment [4] were 100% (active) and 98% (active), respectively. Further, the values for the inhibition in experiment [2] and in experiment [3] were 17% and -2%, respectively. Besides, the outcome in experiment [5], in experiment [6], in experiment [7] and in experiment [8] was inactive.

On to `CCc1ccc(CN2CCC(CNC(=O)c3cc(-c4cccc(C(F)(F)F)c4)cs3)C2)cc1` (stereo not given), for which the growth inhibition was 48% in experiment [1] and 97% (active) in experiment [4]. Moreover, the inhibition in experiment [2] is 45%; in experiment [3], 2%. Further, the outcome in experiment [5], in experiment [6], in experiment [7] and in experiment [8] was inactive.

Turning to `c1cc(-c2ccc(CNCCCN3CCOCC3)cc2)cc(-c2nc3ccccc3[nH]2)c1`, the growth inhibition was -1% in experiment [1] and 100% (active) in experiment [4]. For the same compound, the inhibition in experiment [2] is 26%; in experiment [3], -2%. Moreover, the outcome in experiment [5], in experiment [6], in experiment [7] and in experiment [8] was inactive.

Regarding `CCCc1ccc(NC(=O)c2ccc(CN3CCCN(CC4CCCCC4)CC3)cc2)cc1`, the growth inhibition was 41% in experiment [1] and 95% (active) in experiment [4]. Also, the values for the inhibition in experiment [2] and in experiment [3] were 49% and -7%, respectively. Further, the result in experiment [5], in experiment [6], in experiment [7] and in experiment [8] was inactive.

In the case of `COc1cc2nc(NCCc3ccccc3)nc(NCc3ccc(C#N)cc3)c2cc1OC`, the growth inhibition in experiment [1] and in experiment [4] was 100% (active) in each case. Also, the results for the inhibition in experiment [2] and in experiment [3] were 52% (active) and 0%, respectively. In addition, the result in experiment [5], in experiment [6], in experiment [7] and in experiment [8] was inactive.

For `O=C(Nc1ccc(NC2=NCCN2)cc1)Nc1ccc(NC2=NCCN2)cc1`, the growth inhibition in experiment [1] is 72% (active); in experiment [4], 88% (active). In addition, the inhibition in experiment [2] is -6%; in experiment [3], -1%. For the same compound, the outcome in experiment [5], in experiment [6], in experiment [7] and in experiment [8] was inactive.

As for `CCC[C@@H]([C@@H](CC1CCCCC1)C(=O)N[C@@H](CCOC(=O)NCC)C(=O)Nc1nccs1)N(O)C=O`, the growth inhibition in experiment [1] was 79% (active); in experiment [4] it was 101% (active). Besides, the inhibition in experiment [2] is -13%; in experiment [3] it was -7%. The outcome in experiment [5], in experiment [6], in experiment [7] and in experiment [8] was inactive.

As for `CC(C)N1CCC(N(Cc2ccc(-c3ccc(C(F)(F)F)cc3)cc2)C(=O)Cn2c(CCc3cccc(F)c3F)nc(=O)c3cccnc32)CC1`, the growth inhibition in experiment [1] is 80% (active); in experiment [4], 100% (active). Further, the inhibition in experiment [2] was 100% (active); in experiment [3] it was 6%. Further, the outcome in experiment [5], in experiment [6], in experiment [7] and in experiment [8] was inactive.

Turning to `COc1ccc(C(=O)NCc2ccccc2-c2ccc(C(C)(C)C)cc2)cc1O`, the values for the growth inhibition in experiment [1] and in experiment [4] were 97% (active) and 99% (active), respectively. The inhibition in experiment [2] is 10%; in experiment [3], 1%. Further, the outcome in experiment [5], in experiment [6], in experiment [7] and in experiment [8] was inactive.

Turning to `CCN(CCCN1CCCCC1)c1cc(C)nc(Nc2cc(C)ccc2C)n1`, the growth inhibition in experiment [1] was 42%; in experiment [4] it was 93% (active). Further, the figures for the inhibition in experiment [2] and in experiment [3] were 34% and 2%, respectively. In addition, the outcome in experiment [5], in experiment [6], in experiment [7] and in experiment [8] was inactive.

For the compound `NC(=O)c1cccc(C(=O)Nc2cccc(-c3cccc(-c4nc5ccc(C(F)(F)F)cc5[nH]4)c3)c2)c1`, the results for the growth inhibition in experiment [1] and in experiment [4] were 85% (active) and 100% (active), respectively. Besides, the inhibition in experiment [2] was 71% (active); in experiment [3], -5%. Further, the outcome in experiment [5], in experiment [6], in experiment [7] and in experiment [8] was inactive.

For `C=CCOc1ccccc1CNCC(O)c1cc(Br)cs1` (stereo not given), the growth inhibition in experiment [1] is 72% (active); in experiment [4] it was 93% (active). Further, the inhibition in experiment [2] was 25%; in experiment [3], -4%. The outcome in experiment [5], in experiment [6], in experiment [7] and in experiment [8] was inactive.

As for `O=c1cc(NCCCNC2CCc3c(Cl)cc(Cl)cc32)[nH]c2ccccc12` (stereo not given), the figures for the growth inhibition in experiment [1] and in experiment [4] were 29% and 100% (active), respectively. Besides, the results for the inhibition in experiment [2] and in experiment [3] were 3% and 0%, respectively. Moreover, the outcome in experiment [5], in experiment [6], in experiment [7] and in experiment [8] was inactive.
